# The list is not random: actives were taken first. Their share in the collection is about 3.4%.
# GPR151 activ: activators of human GPR151, primary screen, cell-based, PathHunter beta-arrestin, luminescence; PathHunter beta-arrestin GPR151 cells; activation, % at 11.2 µM; actives 1% (n = 650,000); AID 1508602, 2020; in the data active means activation above about 4.9%;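 further: 0% = median of compound wells and 100% = cells with positive control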
# FBW7 activator: FBW7 E3 ligase activators, primary screen, biochemical, AlphaScreen, human. AlphaScreen FBW7–phospho-cyclin E peptide binding, activator screen. AID 1259310, 2017. normalized activity (activation), % at 26.1 µM. actives 0.13% (n = 650,000). F-box/WD repeat-containing protein 7 (Homo sapiens), Q969H0; in the data active means normalized activity above about 1.9%;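 further: purified mutant Fbw7 with reduced substrate affinity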
# TEAD-YAP block: TEAD-YAP interaction inhibition, primary screen, TEAD-YAP interaction inhibitor project, luminescence, HEK-TIYL cells; TEAD-Gal4/YAP UAS-luciferase luminescence; actives 1.4% (n = 640,000); AID 1259422, 2018; inhibition, % at 9.12 µM; in the data active means inhibition above about 32%;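 further: 0% = median of test compound wells and 100% = reference inhibitor wells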
# MITF inh: MITF inhibitors, primary screen, biochemical, AlphaScreen, human | Microphthalmia-associated transcription factor (Homo sapiens), O75030 | AlphaScreen MITF homodimerization, bead proximity signal | inhibition, % at 2.6 µM | actives 0.91% (n = 650,000) | AID 1259374, 2018; in the data active means inhibition above about 50%;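 further: 0% = vehicle wells with protein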
# The depositor's hits bear a star.
SMILES,GPR151 activ,FBW7 activator,TEAD-YAP block,MITF inh
COc1cccc(/C=N\Nc2cc(C)nc(-c3ccccc3O)n2)c1O,0,0,39*,8
O=C(CSc1ccsc1[N+](=O)[O-])Nc1cc(F)ccc1F,1,0,32*,49
O=C(CSc1nnc2sc3ccccc3n12)NCc1ccccc1,1,0,46*,8
COc1cc2c(cc1OC)C(C)N(C(=O)c1ccccc1Cl)CC2 (stereo not drawn),0,0,0,-7
c1ccc2ncc(-c3ccc4c(c3)COC3(CCNCC3)O4)cc2c1,-1,0,64*,17
CCOC(=O)c1c(NC(=O)C2CC2c2ccccc2)sc(C)c1C (stereo not drawn),1,0,-6,-11
CCN(C(=O)Cn1cnc2ccccc21)c1cccc2ccccc12,1,0,14,-1
CCC(CO)Nc1ccc2ncc(-c3cccc(OC)c3)n2n1 (stereo not drawn),-1,-1,57*,8
Cn1c(=O)cc(N2CCN(c3cccc(Cl)c3)CC2)[nH]c1=O,-1,0,38*,-5
CCn1nc(-c2ccccn2)nc2c(=O)n(C)c(=O)nc1-2,-2,0,97*,21
COc1cccc(/C=N/Nc2nnc(C)n2N)c1O,-1,0,-1,11
CCN1CCN(C(CC(C)C)c2nnnn2Cc2ccc(F)cc2)CC1 (stereo not drawn),-1,0,53*,-5
CC1=C(C(=O)OC2CCCCCC2)C(c2cccc(F)c2)C2=C(CCCC2=O)N1 (stereo not drawn),-2,0,2,0
OCC1(CCOc2ccccc2)CCN(C2CCSC2)CC1 (stereo not drawn),0,0,5,9
CCCOC(=O)c1ccc(NC(=O)c2ccc3c(c2)OCCO3)cc1,-1,0,41*,-2
CN(c1ccccc1)c1ccc(/C=C/[N+](=O)[O-])cc1,-1,0,34*,-7
CC(C)CCNC(=O)C1CCN(S(=O)(=O)N2CCCC2)CC1,1,0,0,9
CCOC(=O)c1c(C)[nH]c(C(=O)N/N=C\c2ccc(Br)cc2)c1C,2,0,56*,3
COc1ccccc1/C=N\N=C(/N)c1ccccn1,-4,-1,56*,19
COc1ccc(CN2CCN(C(=O)c3ccco3)CC2)cc1,1,0,-4,39
CC(=O)Nc1ccc(Nc2ccnc(Nc3nccc4ccccc34)n2)cc1,0,0,48*,25
O=C(NC1CCCCCCC1)c1cccc(N2CCCC2=O)c1,0,0,46*,-8
Oc1c(C(Nc2ncccn2)c2ccc(F)cc2)ccc2cccnc12 (stereo not drawn),2,0,1,15
COc1cc(NC(=O)c2ccc([N+](=O)[O-])cc2Cl)ccc1NC(=O)c1cc2ccccc2o1,-1,0,10,16
Oc1ccc(/C=N/NC(=S)Nc2cccnc2)cc1,-1,0,65*,12
SMILES,GPR151 activ,FBW7 activator,TEAD-YAP block,MITF inh
CCCCC(=O)NC(c1ccc([N+](=O)[O-])cc1)c1ccc2cccnc2c1O (stereo not drawn),1,-2,28,31
Cc1cc(C)nc(/N=C(\N)Nc2cc(Cl)ccc2C)n1,-2,0,5,7
COc1ccc(S(=O)(=O)N(CC(=O)NCCc2ccc(OC)c(OC)c2)c2ccc(C)cc2)cc1,-1,0,36*,1
COc1c(C)cc(S(=O)(=O)Nc2ccc3c(c2)N(C(=O)C2CC2)CC3)cc1C,1,0,43*,5
Cc1nc2cc(N3CCN(C)CC3)c(NC(=O)C3CC3)cc2c(=O)n1Cc1ccccc1,0,0,34*,3
CCOc1ccc(NC(=O)c2ccc(F)c(S(=O)(=O)NC3CCCC3)c2)cc1,2,0,69*,24
Cn1nc(C(F)(F)F)c(/C=N/NC(=O)NC23CC4CC(CC(C4)C2)C3)c1Cl,0,0,2,12
CC(C)N(CCNc1ccnc(N2CCOCC2)n1)C(C)C,0,0,-12,16
CS(=O)(=O)C1=NSC2=NC(=O)/C(=C\c3ccc(SCc4ccco4)o3)C(=N)N21,0,-1,1,72*
COc1ccc(CCNc2nc(SCC(=O)N3CCN(c4ccccc4OC)CC3)nc3ccccc23)cc1OC,-1,1,34*,-1
CCOC(=O)/C(=N\Nc1cc(C(F)(F)F)ccc1Cl)N(C)C1CCN(C)CC1,3,0,-19,6
Cc1c(/C=N/Nc2cccc3cccnc23)c(=O)n(-c2ccccc2)n1C,-5,0,88*,19
CCOc1ccccc1CNc1sc2c(c1C(=O)Nc1ccc(OC)cc1)CCC2,2,0,6,-2
O=C(CCl)NC1(C(F)(F)F)Oc2ccccc2O1,0,0,-2,6
CCOC(=O)C1=C(C)N=c2s/c(=C\c3ccc(-c4ccc(C)c([N+](=O)[O-])c4)o3)c(=O)n2C1c1cccs1 (stereo not drawn),2,0,-8,-7
COc1ccc(C2CC(=O)c3c([nH]c(C(=O)OCCOC(C)C)c3C)C2)cc1OC (stereo not drawn),1,0,32*,10
NN1C(=O)/C(=C/c2ccc(O)c(Br)c2)SC1=S,-8,-1,33*,20
CC1(C)C(C(=O)O)N2C(=O)C(NC(=O)C(C(=O)O)c3ccccc3)C2S1=O (stereo not drawn),-1,2.5*,1,23
CCOC(=O)c1cnc2ccc(C)cc2c1NCCCN1CCOCC1,0,0,38*,-20
CCOC(=O)C(NC(=O)N(C1=NCC(C)S1)c1cccc(C(F)(F)F)c1)(OC)C(F)(F)F (stereo not drawn),-2,0,-14,-5
N/C(=N\OC(=O)c1ccc(F)cc1)c1ccccn1,-8,0,56*,5
Cc1cccc(C(=O)Nc2ccc(C)cc2[N+](=O)[O-])c1,1,0,-11,8
COc1ccc(OC)c(-n2c(C)cc(/C=C3/C(=N)N4C=C(C)SC4=NC3=O)c2C)c1,1,0,47*,7
Nc1nonc1-c1nc2ccccc2n1CC(=O)Nc1ccccc1F,1,0,54*,1
CC(C)N(CCNc1nc(NCCCN2CCCC2=O)nc2c1ncn2-c1ccsc1)C(C)C,1,0,7,5
SMILES,GPR151 activ,FBW7 activator,TEAD-YAP block,MITF inh
N#CCCN(C(=O)CCl)c1cccc(Cl)c1,0,0,74*,3
O=C(NCc1ncc(C(F)(F)F)cc1Cl)c1cn2ccsc2n1,-1,2.0*,2,25
Cc1ccc(/C=C2/SC(=S)N(C(CCC(=O)O)C(=O)O)C2=O)o1 (stereo not drawn),1,-2,-8,55*
O=C(c1cccs1)C(C(c1ccc(Cl)cc1)N1CCOCC1)N1CCOCC1 (stereo not drawn),1,0,6,8
CCCCN(CC)S(=O)(=O)c1cc(C(=O)Nc2ccc(Oc3ccccc3)cc2)ccc1F,0,0,60*,-4
CS(=O)(=O)N(CC(=O)NC1CC1)c1ccccc1,2,0,4,-3
CCCCN(C)c1nnc(NC(=O)Nc2cc(OC)c(OC)c(OC)c2)s1,0,0,56*,11
CC(=O)N(C1=C(N2CCCC2)C(=O)c2ccccc2C1=O)c1cccc(F)c1,-2,0,42*,18
CC(=O)Oc1ccc(/C=C/c2ccc3cccc(OC(C)=O)c3n2)cc1[N+](=O)[O-],-7,0,-7,21

# Assay outcomes (PubChem BioAssay)
